The sample as a whole holds a higher share of hits than the screen did.
Tg IFNy HTS: inhibitors of Toxoplasma gondii growth with IFN-gamma. actives 3.8% (n = 69,000). activity change, negative = inhibition, % (no concentration beside the values). AID 1259416. Toxoplasma gondii growth in IFN-gamma-treated host cells; hits give low values; in the data active = activity change below about -70%, passing the limit was not always enough;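 also: host cells are HeLa cells infected with Toxoplasma gondii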
Large screens that a line does not name were inactive; ! = a repeat was not active.

COc1cc(C2c3c([nH]c(=O)[nH]c3=O)Nc3ccc4ccccc4c32)ccc1OC(C)=O (stereo not given)	Tg IFNy HTS -112
CCN(CC1CCOCC1)C(=O)c1cc(-c2ccccc2Cl)oc1C	none
CCCc1nc(CN(CC)C(=O)c2ccc(C(C)=O)s2)no1	none
Cc1ccc(NC(=O)CN2C(=O)CCc3cc(S(=O)(=O)N4CCC(C)CC4)ccc32)cc1	none
COc1ccc([C@@H]2CC(=O)c3c(O)cc(O[C@@H]4O[C@H](CO[C@@H]5O[C@@H](C)[C@H](O)[C@@H](O)[C@H]5O)[C@@H](O)[C@H](O)[C@H]4O)cc3O2)cc1O	none
CCc1ccc(Nc2nc(C(=O)NCCCOC)nc3ccccc23)cc1	none
CC(C)Cc1cc(CNC(=O)c2c(O)cccc2O)on1	none
COc1ccccc1-c1nnc(CC(=O)O)o1	none
CC(C)CCCC1CN(C(=O)c2cnc(C(C)C)[nH]c2=O)CCO1 (stereo not given)	none
CCOc1ccccc1C(=O)N1CCC2(CC1)Nc1ccccc1-n1cccc12	none
CC(C)SCCNS(=O)(=O)c1sc2c(c1C(=O)O)CCNC2	none
CCCn1nnnc1SCC(=O)NCc1ccc(OC)cc1	none
COc1ccc(Cc2cnc(N)nc2N)cc1OC	Tg IFNy HTS -79.1
C=CCn1cnc(-c2ccccc2)c1-c1ccc2onc(C)c2c1	none
Cn1c(=O)c2c3nc4ccccc4cc3c(=O)n(C)c2n(C)c1=O	none
Cn1nc(-c2cccnc2)c2c1CN(S(C)(=O)=O)CCC2	none
O=C(Cc1ccc(F)cc1)N1CCn2cc(Cn3cncn3)nc2C1	none
C[C@@H]1CCCCO[C@@H](CN(C)S(=O)(=O)c2ccc(Cl)cc2)[C@@H](C)CN([C@@H](C)CO)C(=O)c2cc(NC(=O)Nc3ccc(C(F)(F)F)cc3)ccc2O1	none
COc1ccc(C#Cc2ccc3c(c2)[C@H]2[C@H](CCN2C(=O)Nc2ccc(C(F)(F)F)cc2)[C@H](CO)N3C)cc1	none
CC(=O)OCC(=O)[C@H]1CC[C@H]2[C@@H]3CCC4=CC(=O)CC[C@]4(C)[C@H]3CC[C@]12C	Tg IFNy HTS -82!
COc1cccc(CC(=O)Nc2ccc(-c3nc(-c4ccc(C)cc4C)co3)cc2)c1	none
Cc1cc(C)cc(NC(=O)N2CCC3(CC2)Nc2cc(C)ccc2-n2cccc23)c1	Tg IFNy HTS -108
CC[C@H]1N(CCOCc2ccccc2)CCC[C@@]12CCC(=O)N2C	none
Cc1ccccc1CCC1CCCN(Cc2nnc(-c3ccco3)o2)C1 (stereo not given)	none
OC(COc1ccc(F)cc1)(c1ccc(Cl)cc1)c1ccc(Cl)cc1	Tg IFNy HTS -99
Cn1c(SCc2ccc(C#N)cc2)nnc1-c1cnccn1	none
CCc1nccn1CCC(=O)N1CCC2(CC1)c1ccccc1[C@@H](N)[C@@H]2O	none
c1cnc(N2CC[C@@H]3[C@@H]2CCN3c2nncs2)nc1	none
CS(=O)(=O)N1CC2C[C@@H](F)[C@@H](O)C2C1 (stereo not given in full)	none
COc1cc2c(=O)c(-c3ccc(O)cc3)coc2cc1O	none
Cn1c(=O)c2c(nc(Oc3ccccc3Br)n2C)n(C)c1=O	Tg IFNy HTS -74.9
CCN1C(=O)CCc2cc(NS(=O)(=O)c3cccc(F)c3)ccc21	none
Cc1oc(-c2ccc(NC(=O)c3ccc(F)cc3F)cc2)nc1Cn1cccn1	none
COc1ccc(NC2=NC(c3ccc(Cl)cc3)n3c(nc(C)cc3=O)N2)cc1 (stereo not given)	Tg IFNy HTS -86
CCOC(=O)c1nc(N(C)c2ccccc2C)c2ccccc2n1	none
CC(C)c1nccn1C(C)C(=O)N(C)Cc1n[nH]c2c1CCCCC2 (stereo not given)	none
Cc1cc(C)c2c(=O)n(Cc3nc(-c4ccccc4C)oc3C)c(=O)n(-c3ccccc3)c2n1	none
O=C(O)CCS(=O)(=O)c1ccc2[nH]c(=O)c(=O)[nH]c2c1	none
COCCN(C)C(=O)c1cc(-c2ccn(-c3ccc(OC)cc3)n2)n2ccccc12	none
O=C(O)CC1(CC(=O)Nc2ccc(OC(F)(F)F)cc2)CCCC1	none
Cc1ccc(-c2coc(-c3ccc(NS(=O)(=O)c4ccc(Br)cc4)cc3)n2)c(C)c1	none
O=C(COc1cccc(Cl)c1)Nc1cccc2nonc12	none
O=C(NOCCO)c1cc(CN2OCCCC2=O)c(F)c(F)c1Nc1ccc(I)cc1F	none
CCS(=O)(=O)N1CCC2(CC1)CC(OC)CO2 (stereo not given)	Tg IFNy HTS -85
CC(C)c1ccc2c(c1)CCC1[C@](C)(CN)CCC[C@]21C (stereo not given in full)	none
CCc1ccc(S(=O)(=O)N2CCc3nc(CNC(=O)C4CCC4)n(C)c3C2)cc1	none
COc1ccc(CCC(=O)N2CCC3(CC2)Nc2ccccc2-n2cccc23)cc1	Tg IFNy HTS -115.0
COc1cccc(C(=O)NCCc2csc(-c3cccc(F)c3)n2)c1	none
Cc1cc(C)n(Cc2nc(-c3ccc(NC(=O)CC(C)C)cc3)oc2C)n1	none

Assay outcomes as filed in PubChem.
